Assay outcomes (PubChem)
PriA SSB inh: inhibitors of Klebsiella pneumoniae PriA binding to SSB C-terminal tail, primary screen, biochemical, AlphaScreen | PriA–SSB C-terminal tail interaction (Klebsiella pneumoniae) | AlphaScreen SSBct-PriA binding, biotinylated peptide | inhibition, % at 33 µM | 430,000 compounds, 0.6% hits; in the data active = inhibition mostly above about 37%, no sharp cut-off; inactive = mostly below about 20%;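 also: plate controls were negative control peptide for no effect and reference peptide for full effect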
BJeLR viability: MLPCN primary cell-based screen for lethality selective to Ras in HRASV12 cells; BJeLR (HRASV12) viability, CellTiter-Glo ATP luminescence, 48 h; inhibition, % (no concentration beside the values); 300,000 compounds, 0.17% hits; AID 1554, 2009; in the data active = inhibition above about 50%
RecA splice inh: Mtb RecA intein splicing inhibitors, primary screen, biochemical, fluorescence, HTS; cell-free RecA intein splicing; AID 2221, 2009; inhibition, % (concentration not given with the values); 290,000 compounds, 0.75% hits; Protein RecA (Mycobacterium tuberculosis (strain ATCC 25618 / H37Rv)), P9WHJ3; in the data active = inhibition above about 30%;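 also: 0% = vehicle wells and 100% = reference inhibitor control wells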
Target sequence (P9WHJ3 whole entry, looked up, canonical isoform): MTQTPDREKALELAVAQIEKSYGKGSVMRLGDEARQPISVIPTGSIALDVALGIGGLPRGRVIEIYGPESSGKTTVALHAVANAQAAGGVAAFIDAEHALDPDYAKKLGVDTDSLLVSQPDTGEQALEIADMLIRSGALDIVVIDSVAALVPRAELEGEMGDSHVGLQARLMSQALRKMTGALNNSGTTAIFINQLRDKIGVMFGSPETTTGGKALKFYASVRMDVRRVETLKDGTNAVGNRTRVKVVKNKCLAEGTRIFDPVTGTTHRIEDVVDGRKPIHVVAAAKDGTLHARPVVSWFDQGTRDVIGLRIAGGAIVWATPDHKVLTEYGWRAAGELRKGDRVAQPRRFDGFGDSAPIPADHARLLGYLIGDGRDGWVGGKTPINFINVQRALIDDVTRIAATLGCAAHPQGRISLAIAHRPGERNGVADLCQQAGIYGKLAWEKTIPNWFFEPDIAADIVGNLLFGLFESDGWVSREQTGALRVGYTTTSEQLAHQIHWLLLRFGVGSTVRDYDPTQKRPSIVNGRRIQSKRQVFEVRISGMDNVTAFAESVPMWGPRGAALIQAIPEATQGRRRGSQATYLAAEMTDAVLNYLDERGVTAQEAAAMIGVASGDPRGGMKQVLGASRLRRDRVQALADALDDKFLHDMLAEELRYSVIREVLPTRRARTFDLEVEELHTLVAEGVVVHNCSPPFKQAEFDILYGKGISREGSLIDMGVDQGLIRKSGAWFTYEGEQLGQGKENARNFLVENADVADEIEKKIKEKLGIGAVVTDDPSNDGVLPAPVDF
PrPC TRFRET: inhibitors of human cell surface prion protein PrPC, primary screen, cell-based, TR-FRET | Major prion protein (Homo sapiens), P04156 | TR-FRET read-out | inhibition, % at 13.8 µM | 370,000 compounds, 0.43% hits | AID 720596, 2013; in the data active = inhibition above about 24%; also: 0% = median of the test wells and 100% = reference compound wells
PrP 5UTR inh: inhibition of PrP 5' UTR reporter expression; cell-based PrP 5' UTR mRNA reporter, plate reader; inhibition, % (test concentration not listed); 340,000 compounds, 0.35% hits; in the data active = inhibition above about 52%; also: 0 = median of the neutral control wells
PfHsp40 yeast: rescue of yeast from PfHsp40 toxicity, primary screen, S. cerevisiae, ATP luminescence | S. cerevisiae expressing PfHsp40, growth rescue | growth rescue, % at 12.5 µM | 340,000 compounds, 0.68% hits | AID 504582, 2011; in the data active = growth rescue above about 28%, passing the limit was not always enough;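 also: yeast W303a lacking pdr1 and pdr3 grown in galactose medium; growth measured after three days at 30 °C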
The depositor's hits bear a star. The list is not random: actives were taken first. Their share in the collection is about 1.9%.

Screening Cc1cc(Nc2ccc(Cl)cc2)nc(-c2ccccc2O)n1 returned PriA SSB inh 5, BJeLR viability -2, RecA splice inh -5, PrPC TRFRET -2, PrP 5UTR inh -1 and PfHsp40 yeast 72*.
CC(=O)O[C@H]1[C@@H](O)[C@H](O)[C@H](Oc2c(O)c(C)c3c4c2[C@@H](C)CC[C@@H]4[C@@H](C)C[C@H]3C=C(C)C)O[C@H]1C was read as PriA SSB inh 10, PrPC TRFRET -3, PrP 5UTR inh -21 and PfHsp40 yeast 125*.
COc1ccc(C(=O)NC(=S)NNC(=O)[C@H]2C[C@@H]2c2ccccc2)cc1OC was read as PriA SSB inh -1, BJeLR viability -9, RecA splice inh 3, PrPC TRFRET 0, PrP 5UTR inh -4 and PfHsp40 yeast 66*.
COc1ccc(Cl)cc1C(=O)CSc1nnnn1C1CCCCC1 was read as PriA SSB inh -15, BJeLR viability -9, RecA splice inh 5, PrPC TRFRET -1, PrP 5UTR inh -24 and PfHsp40 yeast 7.
COCCn1c(C)cc(C(=O)COC(=O)c2cc3c(s2)CCC3)c1C was read as PriA SSB inh -3, BJeLR viability -5, RecA splice inh -5, PrPC TRFRET 1, PrP 5UTR inh -41 and PfHsp40 yeast -1.
O=C(Oc1c(CN2CCOCC2)cc(Cl)c2cccnc12)c1ccccc1F was read as PriA SSB inh 58*, BJeLR viability 19, RecA splice inh -3, PrPC TRFRET -8, PrP 5UTR inh 11 and PfHsp40 yeast -2.
Screening COc1ccc(N=c2cc(-c3ccc(OC)cc3)oc3ccccc23)cc1 returned PriA SSB inh 53*, BJeLR viability -11, RecA splice inh 10, PrPC TRFRET -3, PrP 5UTR inh -19 and PfHsp40 yeast 0.
For CCOc1ccc(OCc2cccc(C(=O)N3CCCC3)c2)cc1 the results were PriA SSB inh -15, BJeLR viability -3, RecA splice inh 0, PrPC TRFRET -2, PrP 5UTR inh 7 and PfHsp40 yeast -1.
`Cc1csc(NC(=O)c2ccccc2[N+](=O)[O-])n1` gave PriA SSB inh -4, BJeLR viability -2, RecA splice inh -1, PrPC TRFRET -3, PrP 5UTR inh -25 and PfHsp40 yeast 1.
`COC(=O)c1ccc(NC(=O)CN2CCN(c3ccccc3C)CC2)cc1` gave PriA SSB inh 11, BJeLR viability -1, RecA splice inh -2, PrPC TRFRET -5, PrP 5UTR inh -34 and PfHsp40 yeast 0.
COc1ccc(Cl)cc1C(=O)NC[C@@H](c1cccs1)N1CCc2ccccc2C1 was read as PriA SSB inh -8.
O=C(CSc1ccccc1)NN=Cc1ccccc1O was read as PriA SSB inh -2.
Screening CSc1nccc(-c2nn(-c3ccc(Cl)cc3)ccc2=O)n1 returned PriA SSB inh 53*.
COc1cccc(CNc2ccc3[nH]c(=O)[nH]c3c2)c1OCc1ccccc1 was read as PriA SSB inh 47*, BJeLR viability -1, RecA splice inh 8, PrP 5UTR inh -4 and PfHsp40 yeast 2.
CC(Oc1ccc(Br)cc1)C(=O)Nc1nc(-c2ccccn2)cs1 (stereo not drawn) was read as PriA SSB inh 3, BJeLR viability 6, RecA splice inh 17, PrPC TRFRET 7, PrP 5UTR inh 24 and PfHsp40 yeast inconclusive.
For N#CCC(=O)NN=Cc1ccccc1OC/C=C/c1ccccc1 the results were PriA SSB inh 71*.
Screening Brc1cc(-c2ccccn2)nc(-c2ccccn2)c1 returned PriA SSB inh 58*.
`CSc1ccc(-c2noc(-c3ccc4c(=O)n(Cc5ccccc5)c(=O)[nH]c4c3)n2)cc1` gave PriA SSB inh -3.
For O=C1C(Nc2ccc(O)cc2)=CC(=NS(=O)(=O)c2cccs2)c2ccccc21 the results were PriA SSB inh 76*.
COc1cccc(Oc2cncnc2-c2ccc(OC)cc2O)c1 was read as PriA SSB inh -25, BJeLR viability 5, RecA splice inh 17, PrPC TRFRET 9, PrP 5UTR inh -5 and PfHsp40 yeast 56*.
`CC(=O)NC1C(=O)N(CCN2CCOCC2)c2ccc(F)cc21` (stereo not drawn) gave PriA SSB inh -1, BJeLR viability 5, RecA splice inh 41*, PrPC TRFRET 4, PrP 5UTR inh -7 and PfHsp40 yeast -1.
Screening c1ccc(-c2cnc(-c3ccccn3)nn2)cc1 returned PriA SSB inh 69*, BJeLR viability 7, RecA splice inh -1, PrPC TRFRET -13, PrP 5UTR inh -30 and PfHsp40 yeast 5.
Screening O=C(NCCC(c1ccccc1)c1ccccc1)C(=O)Nc1cccc(C(F)(F)F)c1 returned PriA SSB inh -9.
For CCOC(=O)c1[nH]c(C)c(C(O)=C2C(=O)C(=O)N(CCCn3ccnc3)C2c2ccncc2)c1C (stereo not drawn) the results were PriA SSB inh -2.
Screening Oc1c(Cl)cc(Cl)cc1C=Nc1nccs1 returned PriA SSB inh 56*.
Screening O=c1c2cc(Cl)ccc2nc(-c2ccc([N+](=O)[O-])cc2)n1O returned PriA SSB inh -10, BJeLR viability 0, RecA splice inh 1, PrPC TRFRET 0, PrP 5UTR inh -27 and PfHsp40 yeast 179*.
Nc1nc(-c2ccc(-c3ccccc3)cc2)cs1 was read as PriA SSB inh 14, BJeLR viability 10, RecA splice inh 5, PrPC TRFRET 4, PrP 5UTR inh -75 and PfHsp40 yeast -1.
CCOC(=O)COc1cccc2c(=O)n(CC(=O)NCc3ccccc3)ccc12 was read as PriA SSB inh -6, BJeLR viability 27, RecA splice inh -1, PrPC TRFRET -3, PrP 5UTR inh 53 and PfHsp40 yeast -1.
Screening O=C(CN1C(=O)COc2ccccc21)N1CCN(c2ccccc2F)CC1 returned PriA SSB inh -10, BJeLR viability -7, RecA splice inh -3, PrPC TRFRET 0, PrP 5UTR inh -14 and PfHsp40 yeast 83*.
Screening Cc1[nH]nc2c1[C@@H](c1ccccc1[N+](=O)[O-])C(C#N)=C(N)O2 returned PriA SSB inh 8, BJeLR viability 0, RecA splice inh 0, PrPC TRFRET 11, PrP 5UTR inh 3 and PfHsp40 yeast 0.
Cc1ccc(Cn2ccn3nc(-c4ccc(F)cc4)cc3c2=O)c(C)c1 was read as PriA SSB inh 3.
Screening CC(=NNc1nc2ccccc2[nH]1)c1ccc2c(c1)OCCO2 returned PriA SSB inh 42*.
Screening CC1(CC(=O)N/N=C/c2ccc(OCc3ccc(Cl)cc3Cl)cc2)OCCCO1 returned BJeLR viability 17, RecA splice inh 39*, PrPC TRFRET -1, PrP 5UTR inh -5 and PfHsp40 yeast -1.
